This note sets out measurements from PubChem BioAssay (NCI).

The panel holds about 79,000 compounds, 15% with a hit somewhere; the sample as a whole holds those more often. A number with no mark means an inactive call. Activity calls are given as the source filed them. No stated cut-off is given here; in the data, active means growth inhibition above about 70%; inactive means the rest.

The nature of experiment [1]: NCI Yeast Anticancer Drug Screen. Data for the rad50 strain (AID 155).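 Further: 0% = growth of vehicle-only cultures of the same strain.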 To be noted: S. cerevisiae rad50 strain growth inhibition, stronger effect = higher value. In short, it runs like this: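 Genetically altered yeast (DNA repair pathway); compound treatment; growth inhibition vs vehicle ctrl.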
Experiment [2] in a line: NCI Yeast Anticancer Drug Screen. Data for the mec2-1 strain (AID 157). To be noted: S. cerevisiae mec2-1 strain, stronger effect = higher value. The method, boiled down: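 Using mec2-1 yeast: add compound, measure growth, express inhibition versus vehicle-treated cultures.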
Experiment [3] can be described thus: NCI Yeast Anticancer Drug Screen. Data for the sgs1 mgt1 strain (AID 161).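 Further: 0% = growth of cultures given vehicle only.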 The settings on record: S. cerevisiae sgs1 mgt1 strain, stronger effect = higher value. In short, it runs like this: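 Compounds are added to genetically altered yeast, and growth is compared with cultures given vehicle alone to give percent inhibition.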
Experiment [4] in a line: NCI Yeast Anticancer Drug Screen. Data for the cln2 rad14 strain (AID 165).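 Further: 0% = growth equal to vehicle treated cultures.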 To be noted: S. cerevisiae cln2 rad14 strain, stronger effect = higher value. In short, it runs like this:
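Yeast strain cln2 rad14, bearing defects in cell cycle control and DNA repair, serves as the test system; values reflect growth inhibition compared with vehicle.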

Experiment [5] can be described thus: NCI Yeast Anticancer Drug Screen. Data for the bub3 strain (AID 167). The settings on record: S. cerevisiae bub3 mutant strain, stronger effect = higher value. The method, boiled down:
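Yeast carrying a defined mutation is treated with each compound, and growth is compared with that of vehicle-exposed cells to give inhibition.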

Experiment [6] in a line: NCI Yeast Anticancer Drug Screen. Data for the mlh1 rad18 strain (AID 175). The settings on record: S. cerevisiae mlh1 rad18 strain growth inhibition, stronger effect = higher value. The method, boiled down:
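Steps: expose repair-defective yeast to compound; measure growth; express inhibition against vehicle-treated controls.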

[7] abbreviates: at 5.0 µM (retest, dose inferred, filed as 0.5).
[8] abbreviates: at 50.0 µM (retest, dose inferred, filed as 5.0).

Turning to `C1OCC2[CH2][Hg][S][Hg][CH2]C1O2`, the growth inhibition in experiment [1] (setting [7]) was 29%; in experiment [1] (setting [8]), 95% (active); in experiment [1] (at 50.0 µM), 92.8% (active); in experiment [2] (setting [7]), 34%; in experiment [2] (setting [8]), 97% (active); in experiment [2] (at 50.0 µM) it was 94.8% (active). Further, the growth inhibition in experiment [3] (setting [7]) was 67%; in experiment [3] (setting [8]), 98% (active); in experiment [3] (at 50.0 µM) it was 95.5% (active); in experiment [4] (setting [7]), 19%; in experiment [4] (setting [8]), 95% (active); in experiment [4] (at 50.0 µM) it was 92.6% (active). Further, the growth inhibition was 20% in experiment [5] (setting [7]); 96% (active) in experiment [5] (setting [8]); 95.2% (active) in experiment [5] (at 50.0 µM); 36% in experiment [6] (setting [7]); 94% (active) in experiment [6] (setting [8]); 91.3% (active) in experiment [6] (at 50.0 µM).

Take `O=C(N/N=C/c1cc(Br)cc(Br)c1[O-])c1ccccc1O.O=C(N/N=C/c1cc(Br)cc(Br)c1[O-])c1ccccc1O.[Co+2]`: the growth inhibition in experiment [1] (setting [7]) was 93% (active); in experiment [1] (setting [8]), 97% (active); in experiment [1] (at 50.0 µM), 94.6% (active); in experiment [2] (setting [7]), 95% (active); in experiment [2] (setting [8]), 96% (active); in experiment [2] (at 50.0 µM), 95.7% (active). Moreover, the growth inhibition in experiment [3] (setting [7]) was 91% (active); in experiment [3] (setting [8]), 98% (active); in experiment [3] (at 50.0 µM), 94.8% (active); in experiment [4] (setting [7]) it was 82% (active); in experiment [4] (setting [8]), 97% (active); in experiment [4] (at 50.0 µM) it was 92.5% (active). The growth inhibition was 90% (active) in experiment [5] (setting [7]); 97% (active) in experiment [5] (setting [8]); 95.5% (active) in experiment [5] (at 50.0 µM); 95% (active) in experiment [6] (setting [7]); 96% (active) in experiment [6] (setting [8]); 96% (active) in experiment [6] (at 50.0 µM).

On to `[N-]=[N+]=Nc1c([N+](=O)[O-])c(=O)n2c3c(cccc13)CCC2`, for which the growth inhibition in experiment [1] (setting [7]) is 46%; in experiment [1] (setting [8]), 98% (active); in experiment [1] (at 50.0 µM), 85.5% (active); in experiment [2] (setting [7]), 26%; in experiment [2] (setting [8]) it was 99% (active); in experiment [2] (at 50.0 µM) it was 88.8% (active). Also, the growth inhibition in experiment [3] (setting [7]) was 28%; in experiment [3] (setting [8]) it was 99% (active); in experiment [3] (at 50.0 µM), 92.8% (active); in experiment [4] (setting [7]), 18%; in experiment [4] (setting [8]), 84% (active); in experiment [4] (at 50.0 µM), 90.6% (active). Also, the growth inhibition in experiment [5] (setting [7]) was 37%; in experiment [5] (setting [8]), 99% (active); in experiment [5] (at 50.0 µM), 90.5% (active); in experiment [6] (setting [7]) it was 40%; in experiment [6] (setting [8]), 98% (active); in experiment [6] (at 50.0 µM), 90.2% (active).

Regarding `O=C(O)c1cc(Cc2ccc(O)c(C(=O)O)c2)ccc1O` (tested in a mixture with another compound), the growth inhibition was 92% (active) in experiment [1] (setting [7]); 32% in experiment [1] (setting [8]); 42.6% in experiment [1] (at 50.0 µM); 76% (active) in experiment [2] (setting [7]); 4% in experiment [2] (setting [8]); 26.7% in experiment [2] (at 50.0 µM). Besides, the growth inhibition in experiment [3] (setting [7]) is 40%; in experiment [3] (setting [8]), 48%; in experiment [3] (at 50.0 µM), 85% (active); in experiment [4] (setting [7]), 31%; in experiment [4] (setting [8]) it was 41%; in experiment [4] (at 50.0 µM), 14.1%. In addition, the growth inhibition is 33% in experiment [5] (setting [7]); 36% in experiment [5] (setting [8]); 72.7% (active) in experiment [5] (at 50.0 µM); 87% (active) in experiment [6] (setting [7]); 36% in experiment [6] (setting [8]); 74.4% (active) in experiment [6] (at 50.0 µM).

As for `C=C1C(=O)O[C@@H]2C[C@@H](C)[C@@H]3C=CC(=O)[C@@]3(C)[C@@H](O)[C@H]12`, the growth inhibition was 16% in experiment [1] (setting [7]); 16% in experiment [1] (setting [8]); 9.25% in experiment [1] (at 50.0 µM); 2% in experiment [2] (setting [7]); 19% in experiment [2] (setting [8]); 17.4% in experiment [2] (at 50.0 µM). The growth inhibition was 3% in experiment [3] (setting [7]); 31% in experiment [3] (setting [8]); 27.5% in experiment [3] (at 50.0 µM); 11% in experiment [4] (setting [7]); 14% in experiment [4] (setting [8]); 22.1% in experiment [4] (at 50.0 µM). Also, the growth inhibition in experiment [5] (setting [7]) was -18%; in experiment [5] (setting [8]) it was 3%; in experiment [5] (at 50.0 µM), 22.9%; in experiment [6] (setting [7]), 11%; in experiment [6] (setting [8]) it was 27%; in experiment [6] (at 50.0 µM), 32.2%.

With `CC(=O)[O-].O=[N+]([O-])c1ccc([O-])c(C=NCCN=Cc2cc([N+](=O)[O-])ccc2[O-])c1.[Mn+3]`, the growth inhibition in experiment [1] (setting [7]) is 15%; in experiment [1] (setting [8]), 96% (active); in experiment [1] (at 50.0 µM), 91.8% (active); in experiment [2] (setting [7]), -2%; in experiment [2] (setting [8]), 98% (active); in experiment [2] (at 50.0 µM) it was 79.2% (active). For the same compound, the growth inhibition in experiment [3] (setting [7]) is 10%; in experiment [3] (setting [8]) it was 93% (active); in experiment [3] (at 50.0 µM) it was 91.6% (active); in experiment [4] (setting [7]), 19%; in experiment [4] (setting [8]) it was 95% (active); in experiment [4] (at 50.0 µM), 48.2%. For the same compound, the growth inhibition in experiment [5] (setting [7]) was 1%; in experiment [5] (setting [8]), 94% (active); in experiment [5] (at 50.0 µM) it was 88.5% (active); in experiment [6] (setting [7]), 12%; in experiment [6] (setting [8]) it was 97% (active); in experiment [6] (at 50.0 µM), 93.3% (active).

Consider `C[CH2][Sn]([F])([CH2]C)[CH2]C`, for which the growth inhibition in experiment [1] (setting [7]) is 8%; in experiment [1] (setting [8]), 75% (active); in experiment [1] (at 50.0 µM) it was 86.6% (active); in experiment [2] (setting [7]), 6%; in experiment [2] (setting [8]), 92% (active); in experiment [2] (at 50.0 µM), 89.7% (active). Also, the growth inhibition in experiment [3] (setting [7]) was 9%; in experiment [3] (setting [8]) it was 90% (active); in experiment [3] (at 50.0 µM), 88.6% (active); in experiment [4] (setting [7]) it was -6%; in experiment [4] (setting [8]) it was 60%; in experiment [4] (at 50.0 µM), 64.2%. Also, the growth inhibition was 3% in experiment [5] (setting [7]); 76% (active) in experiment [5] (setting [8]); 88.6% (active) in experiment [5] (at 50.0 µM); 5% in experiment [6] (setting [7]); 89% (active) in experiment [6] (setting [8]); 88.3% (active) in experiment [6] (at 50.0 µM).

In the case of `CC1=CC(=C2C=CC(=[N+](C)C)C=C2)C=C(C)S1`, the growth inhibition in experiment [1] (setting [7]) was 21%; in experiment [1] (setting [8]) it was 72% (active); in experiment [1] (at 50.0 µM), 55.6%; in experiment [2] (setting [7]), 10%; in experiment [2] (setting [8]) it was 91% (active); in experiment [2] (at 50.0 µM), 71.6% (active). Moreover, the growth inhibition is 9% in experiment [3] (setting [7]); 94% (active) in experiment [3] (setting [8]); 87.3% (active) in experiment [3] (at 50.0 µM); 7% in experiment [4] (setting [7]); 82% (active) in experiment [4] (setting [8]); 77.7% (active) in experiment [4] (at 50.0 µM). The growth inhibition in experiment [5] (setting [7]) was -2%; in experiment [5] (setting [8]) it was 96% (active); in experiment [5] (at 50.0 µM), 87.7% (active); in experiment [6] (setting [7]), 11%; in experiment [6] (setting [8]) it was 90% (active); in experiment [6] (at 50.0 µM) it was 87% (active).

As for `O=C(O)C(F)(F)F.[Ag]`, the growth inhibition in experiment [1] (setting [7]) was 99% (active); in experiment [1] (setting [8]), 98% (active); in experiment [1] (at 50.0 µM), 98.1% (active); in experiment [2] (setting [7]), 100% (active); in experiment [2] (setting [8]), 99% (active); in experiment [2] (at 50.0 µM), 99.2% (active). Besides, the growth inhibition is 99% (active) in experiment [3] (setting [7]); 99% (active) in experiment [3] (setting [8]); 99.1% (active) in experiment [3] (at 50.0 µM); 99% (active) in experiment [4] (setting [7]); 99% (active) in experiment [4] (setting [8]); 98.7% (active) in experiment [4] (at 50.0 µM). Also, the growth inhibition in experiment [5] (setting [7]) is 99% (active); in experiment [5] (setting [8]) it was 98% (active); in experiment [5] (at 50.0 µM) it was 98.5% (active); in experiment [6] (setting [7]), 99% (active); in experiment [6] (setting [8]), 99% (active); in experiment [6] (at 50.0 µM), 97.6% (active).

On to `C#CC1(OC(C)=O)CCC2C3CC=C4C=C(OC(C)=O)CCC4(C)C3CCC21C` (stereo not given), for which the growth inhibition in experiment [1] (setting [7]) was 16%; in experiment [1] (setting [8]) it was 48%; in experiment [1] (at 50.0 µM), 90.5% (active); in experiment [2] (setting [7]) it was -1%; in experiment [2] (setting [8]), 17%; in experiment [2] (at 50.0 µM) it was 40.2%. The growth inhibition in experiment [3] (setting [7]) is 2%; in experiment [3] (setting [8]) it was 56%; in experiment [3] (at 50.0 µM), 86.9% (active); in experiment [4] (setting [7]) it was 10%; in experiment [4] (setting [8]), 15%; in experiment [4] (at 50.0 µM) it was -0.6%. Moreover, the growth inhibition in experiment [5] (setting [7]) was 1%; in experiment [5] (setting [8]), 3%; in experiment [5] (at 50.0 µM), 13.9%; in experiment [6] (setting [7]), 2%; in experiment [6] (setting [8]), -4%; in experiment [6] (at 50.0 µM), 61.1%.
